± gives the standard deviation.
These sequences were tested on MILI (PIWIL2) piRISC loaded with L1MC piRNA (26 nt) (assay: pre-steady-state target cleavage rate (min^-1); guide: L1MC piRNA 5'p-UAACUAAAUACUAUGCAAGCUGUAGG; MIWI and MILI are mouse PIWI proteins and EfPiwi is from a freshwater sponge; tags in brackets are library labels; higher = faster piRNA-guided slicing of the target). Settings: auxiliary factor: 500 nM mouse GTSF1.
Procedure: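 Cleave-'n-Seq: a library of target RNAs (target site embedded in constant flanks, ACAGCATTCCGCGTTAGTGATATCCG... 5' flank; DNA-blocked outside the site) at 0.1 nM was incubated with 1 nM active mouse MILI or MIWI piRISC (synthetic 5'-monophosphorylated piRNA guide) with or without 500 nM mouse GTSF1 at 33 °C for 1 min to 16 h. Uncleaved targets were sequenced and normalised to non-target controls, and the pooled three trials were fitted to a burst-and-steady-state model to give the pre-steady-state cleavage rate (min^-1; k3 is constrained to at most 1e-4). Sequence is the target site only; target names encode pairing extent (gX:gY) and contiguous / 1-mismatch / 2-mismatch / bulge geometry. Fits with R² ≤ 0 are excluded.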
With UCCUCCUACAGCUUGGAUAGUAUUUACUUA the “pre-steady-state target cleavage rate” value was 0.0993 ± 0.024. UCCUCCUACAGCUGCAUAGUAUUUAGUUA was tested, and the “pre-steady-state target cleavage rate” value was 0.275 ± 0.018. For UCCUGGAUCGAGCUUGCAUAGUAUUUAGUUA, the “pre-steady-state target cleavage rate” value was 0.201 ± 0.016. For UCCUGGAUGAGCUAGCAUAGUAAUUAGUUA, the “pre-steady-state target cleavage rate” value was 0.131 ± 0.018. In the case of UCCUGGAUGUCGAAGCAUAGUAUUUUAGUUA, the “pre-steady-state target cleavage rate” value is reported as 0.0433 ± 0.01. For UCCUCCUACAGGUUGCAUAGUAUUAAGUUA, the “pre-steady-state target cleavage rate” value was 0.212 ± 0.027. For UCCUGGUACAGCUUGCAUAGUAUUAAGUAA, the “pre-steady-state target cleavage rate” value was 0.128 ± 0.035. In the case of UCCUGGAUCAGCUUGCAUAGAAUUUAGUUA, the “pre-steady-state target cleavage rate” value is reported as 0.0368 ± 0.0086. In the case of UCCUCCUACAGCUAGCAUAGUAUUAAGUUA, the “pre-steady-state target cleavage rate” value is reported as 0.205 ± 0.019. UCCUGCUACAGCUUGCAUAGUAUUUAAGUUA was tested, and the “pre-steady-state target cleavage rate” value was 0.365 ± 0.043. UCCUGGAUGUGCUUGCAAAGUAAUUAGUUA was tested, and the “pre-steady-state target cleavage rate” value was 0.0171 ± 0.0056. UCCUGGAACAGCUUCGAUAGUAUUUAGUUA was tested, and the “pre-steady-state target cleavage rate” value was 0.262 ± 0.015. UCCUGGAUGAGCUUGCAUAGAAAUUAGUUA was tested, and the “pre-steady-state target cleavage rate” value was 0.0228 ± 0.0075. For UCCUGGAUGUCCUUGCUUAGUAAUUAGUUA, the “pre-steady-state target cleavage rate” value was 0.0235 ± 0.0061. UCCUCCUACAGCUUGCAUAGUAUUAAGAAA was tested, and the “pre-steady-state target cleavage rate” value was 0.159 ± 0.036. UCCUGGAACAGCUUGCUAGUAUUUAGUUA was tested, and the “pre-steady-state target cleavage rate” value was 0.0161 ± 0.0069. In the case of UCCUGGAUCAGCUAGCAUAGUAAUUAGUUA, the “pre-steady-state target cleavage rate” value is reported as 0.152 ± 0.015. With UCCUGGUACUGCUUGCAUAGUUUUUAGUUA the “pre-steady-state target cleavage rate” value was 0.0403 ± 0.012. With UCCUGGAACAGCAUUGCAUAGUAUUUAGUUA the “pre-steady-state target cleavage rate” value was 0.233 ± 0.024. For UCCUGGAUGUCGAUGCAUAGUAAAUAGUUA, the “pre-steady-state target cleavage rate” value was 0.0191 ± 0.0068. In the case of UCCUGGAUGUGCGUUGCAUAGUAUUUAGUUA, the “pre-steady-state target cleavage rate” value is reported as 0.145 ± 0.016.

Same assay, conditions: auxiliary factor: none (no GTSF1)
With UCCUCCUACAGCUGCAUAGUAUUUAGUUA the “pre-steady-state target cleavage rate” value was 0.00792 ± 0.0023. UCCUGGAUCGAGCUUGCAUAGUAUUUAGUUA was tested, and the “pre-steady-state target cleavage rate” value was 0.0122 ± 0.0026. In the case of UCCUGGAUGAGCUAGCAUAGUAAUUAGUUA, the “pre-steady-state target cleavage rate” value is reported as 0.00472 ± 0.0025. For UCCUGGAUGUCGAAGCAUAUAUUUAGUUA, the “pre-steady-state target cleavage rate” value was less than 0.0001. In the case of UCCUGGAUGUCGAAGCAUAGUAUUUUAGUUA, the “pre-steady-state target cleavage rate” value is reported as 0.00324 ± 0.0028. For UCCUCCUACAGGUUGCAUAGUAUUAAGUUA, the “pre-steady-state target cleavage rate” value was 0.00545 ± 0.0022. UCCUGGAUCAGCUUGCAUAGAAUUUAGUUA was tested, and the “pre-steady-state target cleavage rate” value was 0.00356 ± 0.002. For UCCUCCUACAGCUAGCAUAGUAUUAAGUUA, the “pre-steady-state target cleavage rate” value was 0.0038 ± 0.0018. For UCCUGCUACAGCUUGCAUAGUAUUUAAGUUA, the “pre-steady-state target cleavage rate” value was 0.00882 ± 0.0027. UCCUGGAUGUGCUUGCAAAGUAAUUAGUUA was tested, and the “pre-steady-state target cleavage rate” value was 0.00395 ± 0.0028. For UCCUGGAUGUCGAACGAUUCAAUUUAGUUA, the “pre-steady-state target cleavage rate” value was less than 0.0001. With UCCUGGAACAGCUUCGAUAGUAUUUAGUUA the “pre-steady-state target cleavage rate” value was 0.00483 ± 0.0022. With UCCUGGAUGUCCUUGCUUAGUAAUUAGUUA the “pre-steady-state target cleavage rate” value was 0.00598 ± 0.0019. In the case of UCCUGGAACAGCUUGCUAGUAUUUAGUUA, the “pre-steady-state target cleavage rate” value is reported as 0.00397 ± 0.0027. With UCCUGGAUCAGCUAGCAUAGUAAUUAGUUA the “pre-steady-state target cleavage rate” value was 0.00502 ± 0.0022. In the case of UCCUGGUACUGCUUGCAUAGUUUUUAGUUA, the “pre-steady-state target cleavage rate” value is reported as 0.00996 ± 0.0046. In the case of UCCUGGAACAGCAUUGCAUAGUAUUUAGUUA, the “pre-steady-state target cleavage rate” value is reported as 0.00862 ± 0.0022. UCCUGGAUGUCGAUGCAUAGUAAAUAGUUA was tested, and the “pre-steady-state target cleavage rate” value was 0.00231 ± 0.0023. With UCCUGGAUGUGCGUUGCAUAGUAUUUAGUUA the “pre-steady-state target cleavage rate” value was 0.00925 ± 0.0032.

From the supplement of paper PMC10338343
